HT1080NT lethal = kills 2HG-producing HT-1080-NT fibrosarcoma cells | HT-1080-NT fibrosarcoma viability, CellTiter-Glo ATP luminescence, 48 h | AID 686970 | hit rate 1.6% among 360,000 | Potency, µM (doses to about 46.1 µM), actives largely listed as cytotoxic;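 note: NT is the 2HG producing partner of a matched IDH1 knockdown line; nearly all actives have a fitted effect of over 55% in size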
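Viability by CellTiter-Glo luminescence after 48 h compound exposure at 37C of HT-1080-NT cells (750/well, RPMI, 5% FBS). % activity scaled between DMSO wells and medium-only wells, then curve-fitted and categorized by curve class.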
KB-V1 MDR tox = KB-V1 MDR subline cytotoxicity; KB-V1 MDR cells viability, CellTiter-Glo, 72 h; Potency, µM (highest dose often 46.1 µM), actives largely listed as cytotoxic; hit rate 3.4% among 400,000; AID 1347076; note: nearly all actives have a fitted effect of over 60% in size
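Cytotoxicity via CellTiter-Glo luminescence after 72 h compound exposure at 37 degrees C. Cells: drug-selected KB-V1 line, DMEM phenol-red free plus 10% FBS. Compounds tested at multiple concentrations; normalized data fitted to concentration-effect curves.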
MCF10A rereplic = inducers of DNA re-replication in MCF 10A breast cells; MCF 10A DNA re-replication, Hoechst nuclear intensity, 48 h; hit rate 2.9% among 350,000; Potency, µM (titrated, usually from 46.1 µM), actives largely listed as activators; AID 624296; note: nearly all actives have a fitted effect of over 50% in size
KB-3-1 cytotox = KB-3-1 parental cell cytotoxicity. KB-3-1 viability, CellTiter-Glo ATP luminescence, 72 h. Potency, µM (highest dose often 46.1 µM), most hits filed as cytotoxic. hit rate 1.4% among 400,000. AID 1347075; note: nearly all actives have a fitted effect of over 60% in size
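Luminescent ATP read-out (CellTiter-Glo) measures survival of drug-naive KB-3-1 cells after 72 h compound exposure at 37 °C. Titration series was screened from lowest to highest concentration, with DMSO vehicle plates as background controls.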
HT1080 IDH1KD tx = kills HT-1080 cells with IDH1 knockdown | hit rate 2% among 360,000 | AID 686971 | HT-1080 IDH1 knockdown viability, ATP luminescence, 48 h | Potency, µM (titrated, usually from 46.1 µM), hits mostly cytotoxic
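In this qHTS, HT-1080 cells depleted of IDH1 are exposed for 48 h at 37 °C to compound titrations. Toxicity is scored from CellTiter-Glo luminescence, with DMSO as full viability and medium alone as none.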
SW480 rereplic = DNA re-replication induction in SW480 cells. SW480 DNA re-replication, Hoechst DNA content imaging, 48 h. Potency, µM (top dose mostly 46.1 µM), actives largely listed as activators. hit rate 1.8% among 340,000. AID 624297; note: nearly all actives have a fitted effect of over 55% in size
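Hoechst fluorescence of nuclei (405 nm excitation, 500-530 nm emission) measured by plate-scanning imager after 48 hr compound exposure at 37 C; re-replication scored as increased number of nuclei with elevated intensity.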
Large screens that a line does not name were inactive. Compounds with a hit are over-represented: about 8% of the library has one in this group of screens. Calls come from the whole dose curve; as a rule, active = well fitted curve in the direction sought with a large enough effect; inconclusive = small, poorly fitted or top-dose-only effect, or another doubt; inactive = no such curve, though single readings can be large; an effect the other way counts as inactive or inconclusive.

Cc1ccc(S(=O)(=O)Cc2ccc(C(=O)N3CCN(c4cc(C)ccc4C)CC3)o2)cc1	KB-V1 MDR tox 18µM, MCF10A rereplic inconclusive, KB-3-1 cytotox inconclusive
COc1ccc(NC(=O)CSc2nc(C3CC3)nc3ccccc23)cc1	HT1080NT lethal inconclusive, KB-V1 MDR tox inconclusive, MCF10A rereplic inconclusive, KB-3-1 cytotox inconclusive, HT1080 IDH1KD tx inconclusive, SW480 rereplic 13µM
Cc1ccc(OCC(=O)Nc2ccccc2Sc2ccccc2)c([N+](=O)[O-])n1	KB-V1 MDR tox 18µM
COC(=O)c1ccc(COc2ccc(C)c(C)c2)o1	KB-3-1 cytotox inconclusive
COC(=O)CSc1nnc(NC(=O)/C=C\c2ccc3c(c2)OCO3)s1	none
O=C(CSCc1nc2ccccc2[nH]1)N1CCN(c2cccc(Cl)c2)CC1	KB-V1 MDR tox 21µM, KB-3-1 cytotox inconclusive, SW480 rereplic inconclusive
O=C(CCNS(=O)(=O)c1ccccc1F)N1CCN(C(c2ccccc2)c2ccccc2)CC1	KB-V1 MDR tox 8.2µM, MCF10A rereplic inconclusive, KB-3-1 cytotox inconclusive, SW480 rereplic inconclusive
NS(=O)(=O)c1ccc(N2N=C(c3ccccc3)CC2c2ccccc2Br)cc1 (centres undefined)	HT1080NT lethal inconclusive, MCF10A rereplic inconclusive, SW480 rereplic 12µM
COc1cccc(/C=N/Nc2ccc(S(=O)(=O)O)cc2)c1O	none
COc1ccc(N2C(=O)CC2(/C=C/c2ccccc2OC)C(=O)NC2CCCC2)cc1 (centres undefined)	KB-V1 MDR tox 3.66µM, KB-3-1 cytotox inconclusive
CCn1c2c(c(=N)c3c1CCC3)CCCC2	HT1080NT lethal inconclusive, KB-V1 MDR tox inconclusive, KB-3-1 cytotox 11.6µM
O=C(c1cccc(S(=O)(=O)N2CCOCC2)c1)N1CCN(Cc2ccc3c(c2)OCO3)CC1	KB-V1 MDR tox inconclusive
Cc1cnc(C(=O)OCC(=O)N(C)CC(=O)Nc2ccccc2Cl)cn1	none
CCOC(=O)c1c(C)[nH]c(C(=O)OC(C)C(=O)Nc2ccc(C)cc2)c1C (centres undefined)	none (no result: MCF10A rereplic, SW480 rereplic)
O=C(O)CSc1ncnc2sc(-c3ccccc3)cc12	none
COc1ccc2[nH]cc(C(=O)CNc3nccs3)c2c1	none (no result: HT1080NT lethal, MCF10A rereplic, HT1080 IDH1KD tx, SW480 rereplic)
CCOc1ccc(NC(=O)C2CCCN(c3nn4cc(-c5ccc(OC)cc5)nc4s3)C2)cc1 (centres undefined)	none (no result: HT1080NT lethal, MCF10A rereplic, HT1080 IDH1KD tx, SW480 rereplic)
COc1ccccc1N(C)S(=O)(=O)c1ccc(C(=O)OCC(=O)N2CCC2)cc1	HT1080NT lethal inconclusive, KB-V1 MDR tox inconclusive, KB-3-1 cytotox inconclusive, HT1080 IDH1KD tx 16µM
CC1CCCN(C(=O)CSc2cnc3ccccc3n2)C1 (centres undefined)	KB-V1 MDR tox 9.2µM, MCF10A rereplic inconclusive
CC(C)OC(=O)CSc1nc2cccnc2n1C1CCCCC1	none
Cc1ccc(-n2cc(CNCCc3cscn3)c(-c3ccc(F)cc3)n2)cc1	HT1080NT lethal 21µM, MCF10A rereplic inconclusive, HT1080 IDH1KD tx 21µM
O=C(/C=C/c1ccc(S(=O)(=O)N2CCOCC2)cc1)Nc1cc(F)ccc1F	HT1080NT lethal inconclusive, MCF10A rereplic inconclusive
COc1cccc(C(c2c(C)[nH]n(-c3ccccc3)c2=O)c2c(C)[nH]n(-c3ccccc3)c2=O)c1OC	MCF10A rereplic 6.5µM
Cc1ccc(C(=O)CC(C(=O)O)P(=O)(c2ccccc2)c2ccccc2)cc1 (centres undefined)	HT1080 IDH1KD tx inconclusive
Nc1nc(N)c2cc(CNc3ccc(Cl)c(Cl)c3)ccc2n1	HT1080NT lethal 1.8µM, KB-V1 MDR tox 16µM, KB-3-1 cytotox inconclusive, HT1080 IDH1KD tx 3.3µM (no result: MCF10A rereplic, SW480 rereplic)
O=C(CSc1nnc(N2CCCC2)n1-c1cccc(Cl)c1)N1CCN(c2ccccn2)CC1	KB-V1 MDR tox inconclusive (no result: MCF10A rereplic, SW480 rereplic)
O=C(CCN1CCN(Cc2ccccc2)CC1)Nc1cccc(Cl)c1	KB-V1 MDR tox 23µM
CC1CN(C(=O)c2cc3c(=O)n4ccccc4nc3s2)CC(C)O1 (centres undefined)	none
COc1cccc(C2C(C(=O)Nc3ccccc3OC)=C(C)Nc3nc(-c4ccco4)nn32)c1 (centres undefined)	none (no result: HT1080NT lethal, MCF10A rereplic, HT1080 IDH1KD tx, SW480 rereplic)

Screening data from PubChem BioAssay.
